# An excerpt weighted towards active compounds, which were near 1.2% of everything screened.
# Rev-erbA mod: modulates human Rev-erb alpha binding to DNA | P20393 | Rev-erbα–FITC-DNA binding, fluorescence polarization, 90 min | activity, % at 10 µM | 370,000 tested, 0.79% active;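 active = activity above about 14%, limit read from the data; passing the limit was not always enough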;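 also: 0% = DMSO wells with 35 nM protein and 100% = DMSO wells with 750 nM protein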
# PKA-R2B activ: activators of human PKA-R2B complex | 340,000 tested, 0.079% active | activation, % at 11.4 µM | P22694+P31323 | PKA-R2B holoenzyme dissociation, Cy5-IP20 fluorescence polarization; R2B truncated from residue 108, S112A mutant; 0% DMSO only, 100% 113 µM cGMP;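 active = activation above a cutoff set at the mean over all compounds plus 3 SD, cut at about 18% in these data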;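 also: higher means more holoenzyme dissociation and a rise in polarization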
# Target sequence (P31323 whole entry, looked up, other chains not shown, the tested form may be a part): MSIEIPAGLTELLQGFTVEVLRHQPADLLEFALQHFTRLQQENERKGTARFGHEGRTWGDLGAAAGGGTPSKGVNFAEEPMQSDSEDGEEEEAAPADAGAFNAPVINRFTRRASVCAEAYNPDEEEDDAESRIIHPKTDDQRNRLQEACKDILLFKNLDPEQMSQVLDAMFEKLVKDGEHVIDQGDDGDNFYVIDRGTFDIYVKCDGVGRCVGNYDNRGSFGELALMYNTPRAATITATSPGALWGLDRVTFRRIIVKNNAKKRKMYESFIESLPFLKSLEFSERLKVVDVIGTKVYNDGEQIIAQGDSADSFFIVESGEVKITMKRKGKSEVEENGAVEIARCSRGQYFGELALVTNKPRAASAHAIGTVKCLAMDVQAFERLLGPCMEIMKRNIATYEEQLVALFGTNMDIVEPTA
# PG9 binder: PG9 antibody binding by small molecule | TR-FRET gp120-PG9 antibody binding | inhibition, % at 6.7 µM | 360,000 tested, 0.43% active | AID 624416; in the data active = inhibition above about 8.5%
# PKA-R1A activ: PKA-R1A complex activation; P00514+P68181; activation, % at 11.4 µM; 340,000 tested, 0.083% active; AID 504707; PKA-R1A dissociation, Cy5-IP20 fluorescence polarization; scaled: DMSO 0%, 113 µM cGMP 100%;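 active = percent activation above the mean of all tested compounds plus 3 SD, cut at about 19% in these data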;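 also: higher means more PKAc released from R1A so a rise in polarization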
# Rev-erbA confirm: Rev-erb alpha (human) modulation, hit confirmation; shares compounds with Rev-erbA mod; Rev-erb alpha FITC-DNA binding, fluorescence polarization, 90 min; activation, % at 25 µM; 3,000 tested, 61% active;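 active = activation at or above a set limit, or at least 3 SD above the negative control mean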;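 also: 0% = 35 nM protein with DMSO and 100% = 750 nM protein high control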
# RORg DNA counter: RORgamma DNA-binding activity, dose-response counter-screen | shares compounds with Rev-erbA mod | IC50, µM | 910 tested, 8% active | purified RORgamma protein-FITC-DNA binding, fluorescence polarization | AID 1259320;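 active = Compounds whose fitted half-maximal concentration for disrupting protein-DNA binding is below 10 micromolar; the record names Rev-erb in its text, so the target is in doubt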
# An asterisk follows results filed as active; i = inactive; . = no result given.
SMILES,Rev-erbA mod,PKA-R2B activ,PG9 binder,PKA-R1A activ,Rev-erbA confirm,others
Cc1ccc(C(=O)CSc2cnc3ccccc3n2)cc1C,30*,-15,2,-4,14,
C[C@@H]1COc2cc(Br)ccc2S(=O)(=O)N1Cc1cn(Cc2ccc(C(F)(F)F)cc2)nn1,-2,.,.,.,.,
COc1ccc(-n2nnnc2SCC(=O)c2ccc3c(c2)OCCO3)cc1,63*,2,8,-5,64*,
Cc1cccc(N2C(=O)c3cccc4c(N)ccc(c34)C2=O)c1,245*,6,-7,-2,199*,RORg DNA counter=i
C(=Cc1c[nH]c2ccccc12)c1nccc2ccccc12,25*,2,-2,-6,23*,
CCOC(=O)Cn1cc(CN2C(C(=O)OC)CN(Cc3ccc(OC)cc3)CCS2(=O)=O)nn1 (stereo not given),-5,.,.,.,.,
CCCCN(C)C1=CC2=CC(=C(C#N)C#N)CCC2CC1 (stereo not given),69*,2,-10,-6,34*,RORg DNA counter=>40
O=C(Nc1cccc(C(F)(F)F)c1)c1cc2c(=O)c3ccccc3oc2nc1C(F)(F)F,25*,6,0,8,19*,
Cc1ccc(OCC(=O)NNC(=O)C2CCN(c3nc(C)cc(C)n3)CC2)cc1,23*,-9,-2,3,-1,
CC(C)NC(=O)[C@]1(C#N)CC(=O)N(C)[C@@H]1c1ccccc1,-3,.,.,.,.,
C=CCn1c(C)c(/C=C/c2cc[n+](C)cc2)c2ccccc21,237*,-8,-17,1,213*,RORg DNA counter=>40
Nc1cccc(N2C(=O)c3cccc4c(N)ccc(c34)C2=O)c1,80*,5,-15,-10,64*,RORg DNA counter=>40
CN(Cc1ccccc1)Cc1cc(=O)oc2ccccc12,5,.,-2,.,.,
O=C(CNC(=O)Cc1ccccc1)NCC(=O)OCc1ccc(C(=O)c2ccccc2)cc1,22*,3,.,1,20*,
Cc1c(C2N3CC4(C)CN2CC(C)(C3)C4=O)c2ccccc2n1C (stereo not given),42*,17,0,7,69*,RORg DNA counter=>40
COC(=O)C1CN(C2CCCC2)CCS(=O)(=O)N1Cc1cn(Cc2ccc(OC)cc2)nn1 (stereo not given),-9,.,.,.,.,
CN1C(=O)c2cc(NS(C)(=O)=O)ccc2OC[C@H]2O[C@@H](CC(=O)NCc3ccc(-c4ccccc4)cc3)CC[C@@H]21,83*,.,.,.,20*,
S=c1nc(C2CC2)[nH]c2ccccc12,2,-4,3,-12,.,
CO[C@H]1/C=C/O[C@@]2(C)Oc3c(C)c(O)c4c(O)c(c(C=NN5CCN(C)CC5)c(O)c4c3C2=O)NC(=O)/C(C)=C\C=C\C(C)[C@H](O)[C@@H](C)[C@@H](O)[C@@H](C)[C@@H](OC(C)=O)[C@@H]1C (stereo not given in full),-2,.,.,.,.,
COc1ccc(-c2nnc3ccc(SCC(=O)Nc4nc5ccccc5s4)nn23)cc1OC,46*,-1,-1,-7,15,
Cc1cccc(N2C(=O)c3cccc4cccc(c34)C2=O)c1,-2,1,2,-4,.,
Clc1ccc(N2CCN(c3ncnc4c3oc3ccccc34)CC2)cc1,37*,0,0,7,12,
Cc1ccc(C)c(CN2C(=O)C3CCCN3c3ccc(C#N)cc32)c1 (stereo not given),49*,-2,4,-2,36*,
O=C(c1cc2cc(Cl)ccc2[nH]1)N1CCc2ccccc2C1,60*,4,1,-10,6,
COc1cccc(N2CC(C(=O)Nc3nnc(SCC(=O)Nc4ccc(NC(C)=O)cc4)s3)CC2=O)c1 (stereo not given),-3,-4,0,2,.,
SMILES,Rev-erbA mod,PKA-R2B activ,PG9 binder,PKA-R1A activ,Rev-erbA confirm,others
CC(=O)Nc1ccc(NC(=O)CSc2nnc(-c3cccs3)o2)cc1,-2,.,.,.,.,
O=c1cc(CN(Cc2ccccc2)Cc2ccccc2)c2ccccc2o1,22*,.,-1,.,9,
NC(=O)c1cc2ccccc2o/c1=N\NC(=O)c1ccccc1O,21*,3,-6,0,-11,
Cc1ccccc1C(=O)Nc1ccc(C(=O)N2CCC[C@@H](O)c3cc(Cl)ccc32)c(C)c1,-3,.,.,.,.,
Cc1cc2c(s1)c1cnn(Cc3cc(F)c(F)cc3F)c(=O)c1n2C,26*,.,.,.,10,
COC(=O)[C@]12C[C@H](CC(=O)N3CCCC3)C(=O)N(CCc3ccc(OC)c(OC)c3)C1=C[C@H](C(C)C)O[C@@H]2C1CC1,-4,.,.,.,.,
Cc1cccc(-n2c(C)c(-c3ccccc3)[nH]c2=S)c1,1,-12,3,-1,.,
O=C1c2cccc3cccc(c23)C(=O)N1Cc1cccnc1,5,-1,0,1,.,
C[C@@H]1NC(=O)[C@H]2C[C@@]3(c4ccccc4)c4ccccc4N[C@H]3N2C1=O,-3,.,.,.,.,

# High-throughput results: PubChem BioAssay, several laboratories
